Screening results (PubChem BioAssay)
HSF1 inhib – HSF1 inhibition; NIH3T3-HGL HSE-luciferase, MG132-induced, luminescence 8 h; active compounds read low; activity change, negative = inhibition, % at 7.5 µM (by protocol); 0.77% of 300,000 active;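 active = more than half of replicate wells show activity change below -50%, luminescence cut by over half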;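 note: luciferase reports HSF-1 transcriptional activity via heat shock element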
AHR activator – activators of human aryl hydrocarbon receptor; P35869; AHR-responsive luciferase reporter cells, luminescence; activation, % at 5 µM; 2.5% of 320,000 active; in the data active = activation above about 47%
GAA850 FXN act – increases GAA850 frataxin promoter reporter activity | HEK293 lucGAA850 FXN promoter luciferase reporter, 24 h; percent of 10 µM SAHA response | activation, % at 6 µM | 0.56% of 360,000 active;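 active = activation above the average of all compounds screened plus 3 SD, cutoff fixed separately per campaign, cut at about 7.5% in these data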
HSF-1 act – increases HSF-1 driven luciferase reporter signal; NIH3T3-HGL HSF-1 luciferase reporter, MG132, 8 h; 100% = twice DMSO control signal; activation, % at 9 µM; 1.7% of 300,000 active; AID 504408;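 active = mean replicate activation of at least 50% with a set share of replicates each reaching 50%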
Hits are given with their value. Sampled rows, rich in hits. Any-hit rate of the full collection: about 4.6%.

For O=C(c1cc2ccccc2cc1O)N1CCN(c2ccccc2O)CC1 the results were HSF1 inhib inactive, AHR activator inactive, GAA850 FXN act inactive and HSF-1 act inactive.
Screening CC(=O)Nc1cccc(NC(=O)c2ccco2)c1 returned HSF1 inhib inactive, AHR activator inactive, GAA850 FXN act inactive and HSF-1 act inactive.
For CN(C)/C=C1/C(=O)N(c2ccc([N+](=O)[O-])cc2)N=C1c1ccccc1 the results were HSF1 inhib inactive, AHR activator inactive and HSF-1 act 56.
`CNC(=S)N(CCc1c(C)[nH]c2ccc(C)cc12)Cc1cc(OC)c(OC)c(OC)c1` gave HSF1 inhib -66.2, AHR activator inactive, GAA850 FXN act inactive and HSF-1 act inactive.
Screening C#CC(C)OCC1CNC(=S)O1 (centres undefined) returned GAA850 FXN act inactive.
Oc1c(/C=N/Nc2cccc3cccnc23)ccc2ccccc12 was read as HSF1 inhib inactive, AHR activator 48, GAA850 FXN act inactive and HSF-1 act inactive.
NCCCn1c(C(=O)c2cc(Cl)c(N)c(Cl)c2)c2ccc([N+](=O)[O-])cc2[n+]1[O-] was read as HSF1 inhib inactive, AHR activator 115, GAA850 FXN act inactive and HSF-1 act inconclusive.
Screening O=C1CN(c2nc(-c3ccccc3)c3ccccc3n2)c2ccccc2N1 returned HSF1 inhib inactive, AHR activator 61, GAA850 FXN act inactive and HSF-1 act inactive.
Screening Cc1cc(NS(=O)(=O)c2ccc(NC(=O)Cc3ccc([N+](=O)[O-])cc3)cc2)no1 returned HSF1 inhib inactive, AHR activator inactive, GAA850 FXN act inactive and HSF-1 act inactive.
Cc1coc(NC(=O)CSc2nc(-c3ccc(Cl)cc3)cc(C(F)(F)F)c2C#N)n1 was read as HSF1 inhib -69.3, AHR activator inactive, GAA850 FXN act inactive and HSF-1 act inactive.
`Cc1c(NS(=O)(=O)c2cc(C(=O)NCc3cccc(Cl)c3)ccc2Cl)c(=O)n(-c2ccccc2)n1C` gave GAA850 FXN act inactive.
`Cc1cc(=O)oc2cc(OCC(=O)NCCCn3ccnc3)ccc12` gave HSF1 inhib inactive, AHR activator inactive, GAA850 FXN act inactive and HSF-1 act inactive.
Screening Cn1c(NCc2ccccc2)nc2cc(-c3cccc(C(F)(F)F)c3)sc2c1=O returned GAA850 FXN act inactive.
CCN(c1ccccc1)S(=O)(=O)c1ccc(Oc2ccc(-n3ccnc3)cc2)nc1 was read as HSF1 inhib inactive, AHR activator 59, GAA850 FXN act inactive and HSF-1 act inactive.
Screening CCOCCCNC(=O)C1CCN(S(=O)(=O)c2cc(Br)cc3c2N(C(=O)CC)CC3)CC1 returned HSF1 inhib inactive, AHR activator inactive, GAA850 FXN act inactive and HSF-1 act inactive.
For O=C(Nc1cc(S(=O)(=O)N2CCCCCC2)ccc1OCC(F)(F)F)c1ccc(=O)[nH]c1 the results were AHR activator inactive and GAA850 FXN act inactive.
For COC(=O)C1C(=O)c2c([nH]c(C(=O)OC3CCCCC3)c2C)CC1C (centres undefined) the results were HSF1 inhib inactive, AHR activator inactive, GAA850 FXN act inactive and HSF-1 act 68.3.
Screening CCCCn1c(=O)[nH]c(=O)c2c1nc(-c1ccc(-c3ccc(F)cc3)o1)n2C returned HSF1 inhib inactive, AHR activator inactive and HSF-1 act inactive.
For COc1ccc(C)cc1NC(=O)CSc1nnc(COc2ccc(C)cc2)n1Cc1ccco1 the results were HSF1 inhib inactive, AHR activator inactive, GAA850 FXN act inactive and HSF-1 act inactive.
For O=C(NC(=S)Nc1ccc2c(c1)OCCO2)c1ccccc1F the results were HSF1 inhib inactive, AHR activator 58, GAA850 FXN act inactive and HSF-1 act 86.
For N#CC(Cc1ccc(OC(F)F)cc1)c1nc2ccccc2[nH]1 (centres undefined) the results were HSF1 inhib inactive, AHR activator inactive, GAA850 FXN act inactive and HSF-1 act 59.
COc1ccc(-c2c(-c3ccsc3)oc(=O)c3cc(OC)c(OC)cc23)cc1 was read as AHR activator inactive and GAA850 FXN act inactive.
Screening CCN(CC)C(=O)COc1coc(CN2CCN(c3ccc(F)cc3)CC2)cc1=O returned HSF1 inhib -62, AHR activator inactive, GAA850 FXN act inactive and HSF-1 act inactive.
Screening CCn1c(C)c(C)c2cc(C(=O)N3CCc4ccccc4C3)ccc21 returned HSF1 inhib inactive, AHR activator inactive, GAA850 FXN act inactive and HSF-1 act inactive.
`CC[n+]1c(/C=C/c2ccc(OC)c(OC)c2)ccc2ccccc21` gave HSF1 inhib inactive, AHR activator inactive, GAA850 FXN act inactive and HSF-1 act inactive.
Screening COc1ccc(C(=O)c2c3ccc(C(F)(F)F)cc3[n+]([O-])n2CCCC(N)=O)cc1 returned HSF1 inhib inactive, AHR activator inactive, GAA850 FXN act inactive and HSF-1 act inactive.
`COc1cc(NC(=O)Nc2ccc3c(c2)OCO3)cc(OC)c1OC` gave HSF1 inhib inactive, AHR activator 76, GAA850 FXN act inactive and HSF-1 act inactive.
For CCOc1ccccc1N/C(=C(/C(Cl)=C(Cl)Cl)[N+](=O)[O-])n1cncn1 the results were AHR activator 54 and GAA850 FXN act inactive.
Screening O=[N+]([O-])c1cc(/C=N/Nc2nc3ccccc3[nH]2)c(O)cc1O returned HSF1 inhib inactive, AHR activator inactive and HSF-1 act 305.
`COc1ccccc1-c1noc(-c2cc(OC)c(OC)c(OC)c2)n1` gave HSF1 inhib inactive, AHR activator inactive, GAA850 FXN act inactive and HSF-1 act inactive.
COc1ccc(N(CC(=O)N/N=C/c2cccs2)S(=O)(=O)c2ccccc2)cc1 was read as HSF1 inhib inactive, AHR activator 64.0, GAA850 FXN act inactive and HSF-1 act inactive.
For O=[N+]([O-])c1ccccc1NCCNS(=O)(=O)c1ccc(Cl)cc1 the results were HSF1 inhib inactive, AHR activator inactive, GAA850 FXN act inactive and HSF-1 act inactive.
Screening O=C(COc1ccc(Cl)cc1)Nc1nc(-c2cccs2)cs1 returned HSF1 inhib inactive, AHR activator inactive, GAA850 FXN act inactive and HSF-1 act inactive.
`Clc1cccc(Nc2nc(-c3cccnc3)cs2)c1` gave HSF1 inhib inactive, AHR activator 55, GAA850 FXN act inactive and HSF-1 act inactive.
COc1ccc(C(C)=O)cc1COC(=O)C(CO)NS(=O)(=O)c1ccc(Br)cc1 (centres undefined) was read as HSF1 inhib inactive, AHR activator inactive, GAA850 FXN act inactive and HSF-1 act inactive.
Screening CC(Oc1cccc(Cl)c1)C(=O)Nc1ccc(N2CCOCC2)cc1N1CCOCC1 (centres undefined) returned HSF1 inhib inactive, AHR activator inactive, GAA850 FXN act inactive and HSF-1 act inactive.
`S=c1nn[nH]n1C12CC3CC(CC(C3)C1)C2` gave HSF1 inhib inactive, AHR activator inactive, GAA850 FXN act inactive and HSF-1 act inactive.
Screening COc1ccc(N=Nc2[nH]c3ccc(C)cc3c2O)cc1 returned HSF1 inhib inactive, AHR activator 69, GAA850 FXN act inactive and HSF-1 act inactive.
Screening Cc1ccccc1SCc1noc(C(=O)NCC2CCCO2)c1C(=O)O (centres undefined) returned HSF1 inhib inactive, AHR activator inactive, GAA850 FXN act inactive and HSF-1 act inactive.
Screening Cc1ccc(N=Nc2[nH]c3ccccc3c2O)cc1 returned AHR activator 77 and GAA850 FXN act inactive.
Screening COc1ccc(/C=C/C(=O)c2ccncc2)c2ccccc12 returned HSF1 inhib inactive, AHR activator 53, GAA850 FXN act inactive and HSF-1 act inactive.
